We go through 96 compounds from PubChem BioAssay AID504329 (Southern Research Specialized Biocontainment Screening …, 2011).

Among all 340,000 compounds or so, about 1,000 (0.29%) were called active. Cut-off read from the data, not from the text of the source: inconclusive = inhibition above about 27% without an active follow-up result; inactive = below that. A selection follows. Entries with a potency or affinity are not part of this list.

This test in a line: NS1A inhibition, H1N1 influenza, cell based functional assay (AID 504329). As to conditions: percent inhibition, at 12.5 µM, stronger effect = higher value.
For `C/C(=N\NC(=S)NC1CCCCC1)c1ccccc1`, the inhibition is 11.5% (inactive). With `C/C(=N\NC(=O)C1CC1)c1cccnc1`, the inhibition is -3.09% (inactive).

Consider `C/C(CC(=O)NC1CCCCCC1)=N\NC(=O)c1cnccn1`, for which the inhibition is 2.22% (inactive). For the compound `CC(=O)c1nccs1`, the inhibition was -23% (inactive). With `CCNC(=S)N1CCN(c2ccccn2)CC1`, the inhibition was -6.5% (inactive). Regarding `S=C(NC1CCCC1)N1CCN(c2ccccn2)CC1`, the inhibition is -9.04% (inactive). In the case of `C/C(=N/NC(=O)c1cnccn1)c1ccncc1` it was 2.49% (inactive); in that of `C/C(=N\NC(=S)NC1CCCCC1)c1cccs1`, 7.94% (inactive); in that of `COc1cc(SC)ccc1C(=O)Nc1ccc2c(c1)CCN2S(C)(=O)=O`, 0.73% (inactive). `CC(=O)Nc1cc(C(=O)OCC(=O)c2ccc(C)cc2)ccc1C`: the inhibition is 2.61% (inactive). The value for `CCOc1ccc(-c2nc(S(=O)(=O)c3ccccc3)c(N3CCOCC3)o2)cc1` was 6.87% (inactive). In the case of `CNC(=O)c1c(NC(=O)C2=COCCO2)sc2c1CCC(C)C2` (stereo unspecified), the inhibition was -0.48% (inactive).

For `COc1ccc(CCN(Cc2ccccn2)C(=S)Nc2ccccc2F)cc1OC`, the inhibition was 2.66% (inactive). In the case of `Cc1cccc(N2CCN(C(=O)CCn3c(=O)[nH]c4ccsc4c3=O)CC2C)c1` (stereo unspecified) it was 14.2% (inactive); in that of `CC(C)[C@H](NC(=O)OCc1ccccc1)C(=O)OCC(=O)Nc1ccc(N2CCOCC2)cc1`, -2.26% (inactive). In the case of `O=C(CSc1ccc(C(F)(F)F)cn1)Nc1ccccc1` it was -2.05% (inactive).

With `O=C(CSc1nnc(-c2ccccn2)o1)Nc1ccccc1`, the inhibition was -0.31% (inactive). Consider `O=C(CSc1ccccn1)Nc1ccc(NC(=O)CSc2ccccn2)cc1`, for which the inhibition is 3.94% (inactive). As to `O=C(CSc1ncccn1)Nc1ccccc1`, the inhibition was -12.3% (inactive). In the case of `O=C(N/N=C/C1CC2CCC1C2)c1ccc2c(c1)OCO2` (stereo unspecified), the inhibition was 4.78% (inactive).

Turning to `Cc1ccccc1C(=O)c1cccn1CC(=O)NCCCc1ccccc1`, the inhibition is -0.87% (inactive). As to `CCOC(=O)c1c(C)[nH]c(C(=O)OCc2ccc(F)cc2)c1C`, the inhibition is -5.78% (inactive).

Turning to `CCOc1ccc(C2NC(=O)NC(C)=C2C(=O)OCc2ccccc2)cc1` (stereo unspecified), the inhibition is -2.43% (inactive). For the compound `CCOC(=O)C1=C(c2ccccc2)NC(=O)NC1c1ccc(OC)c(OC)c1` (stereo unspecified), the inhibition was -15.2% (inactive). In the case of `CCOC(=O)C1=C(COc2ccccc2)NC(=O)NC1c1ccc(Cl)cc1` (stereo unspecified) it was 3.45% (inactive). Regarding `CCOC(=O)C1=C(c2ccccc2)NC(=O)NC1c1ccc(OCC#N)c(OC)c1` (stereo unspecified), the inhibition is 1.47% (inactive). The value for `CCOC(=O)[C@@H]1[C@H]2COc3cc(OC)ccc3[C@@H]2N2C(=O)N(c3cccc(C)c3)C(=O)[C@]12C` was 2.49% (inactive); that for `COc1ccc(C2=CC(c3ccc(OC)c(OC)c3)c3c(c4ccccc4oc3=O)O2)cc1OC` (stereo unspecified) was 26.9% (inactive); that for `Cc1ccc(NC2(C(N)=O)CCCC2)cc1` was -3.06% (inactive). Turning to `CCC1=C(C)C(N2CCOCC2)=NP(N2CCOCC2)(N2CCOCC2)=N1`, the inhibition was 3.31% (inactive). As for `CCC(Sc1nc(C)cc(=O)[nH]1)C(=O)Nc1sc2c(c1C#N)CCCC2` (stereo unspecified), the inhibition was -5.51% (inactive). The value for `N#Cc1cc(NC2CCCC2)c([N+](=O)[O-])cc1C#N` was 12.5% (inactive); that for `Cc1cc(C(=O)NC2CCCCCCC2)ccc1[N+](=O)[O-]` was -15.4% (inactive). As to `CCCCCCNc1c([N+](=O)[O-])cc(C)cc1[N+](=O)[O-]`, the inhibition was 28.9% (inactive). With `Cc1cc([N+](=O)[O-])c(NCCCCCCO)c([N+](=O)[O-])c1`, the inhibition is 11% (inactive). In the case of `CCCn1c2ccccc2c2cnn(CC(=O)NCCCOC)c(=O)c21` it was 0.78% (inactive). In the case of `CCN(CC(=O)Nc1c(F)cccc1F)C(=O)CNC(=O)c1ccco1`, the inhibition is -4.3% (inactive). Consider `CN1c2ccccc2N(C)C1(C)c1ccccc1`, for which the inhibition is 14.4% (inactive).

With `CN1c2cccc3cccc(c23)N(C)C1(C)C`, the inhibition was 20.9% (inactive). For the compound `CC(C(c1ccc2c(c1)OCO2)c1c(N)n(C)c(=O)n(C)c1=O)[N+](=O)[O-]` (stereo unspecified), the inhibition was -16.4% (inactive).

As to `COc1ccc(NC(=O)CSc2nnc3ccc(-c4cccnc4)nn23)cc1OC`, the inhibition is -19.3% (inactive). On to `COC(=O)c1ccc(C(=O)NC(=S)Nc2ccc3nc(SC)sc3c2)cc1`, for which the inhibition was -0.55% (inactive). In the case of `NS(=O)(=O)c1cccc(NC(=O)COC(=O)COc2ccc3ccccc3c2)c1` it was -0.29% (inactive); in that of `O=C(N/N=C/c1cccs1)c1ccc2c(c1)OCO2`, 8.44% (inactive). The value for `CN(C)c1ccc(N=Nc2ccc(C(=O)O)cc2)cc1` was -2.64% (inactive); that for `CN(C)c1ccc2c(c1)OC(N)=C(C#N)C2c1cccc(F)c1` (stereo unspecified) was -65.2% (inactive); that for `Nc1n[nH]c(N)c1N=Nc1cccc(F)c1` was 1.03% (inactive). Take `CC(=O)c1ccc(N=Nc2ccc(N(C)C)cc2)cc1`: the inhibition was 13% (inactive).

`Cc1c(Cl)c(C(F)(F)F)nn1CC(=O)NN`: the inhibition was 3.69% (inactive).

Regarding `O=C(NCc1ccccn1)/C(=C/c1ccco1)NC(=O)c1ccccc1`, the inhibition was 1.38% (inactive). Take `CCOC(=O)N1CCN(C(=O)c2sc3nc(-c4ccc(F)cc4)cn3c2C)CC1`: the inhibition was -1.44% (inactive). Turning to `O=C(Cc1ccccc1)Nn1c(-c2ccccc2F)nc2ccccc2c1=O`, the inhibition was -1.28% (inactive).

Take `CC1(O)CC2CC1C(C(=O)O)C2C(=O)O` (stereo unspecified): the inhibition is -2.28% (inactive).

`CCn1cc([N+](=O)[O-])c(C(=O)N2CCCc3ccccc32)n1`: the inhibition was 4.06% (inactive). For the compound `COc1ccc(F)cc1S(=O)(=O)n1cnc2ccccc21`, the inhibition was 2.94% (inactive). In the case of `CCOc1ccc(OCCCC(=O)O)cc1`, the inhibition was -12.4% (inactive). Consider `COC(=O)c1ccc(N2CCN(C)CC2)c(NC(=O)c2ccc(-c3ccc(Cl)cc3)o2)c1`, for which the inhibition is -4.26% (inactive). Consider `CN1CCN(c2ccc(NC(=O)c3ccc(-c4ccc(Cl)cc4)o3)cc2)CC1`, for which the inhibition is 6.66% (inactive). In the case of `N#C/C(=C\c1ccc(OCc2ccccc2)cc1)C(N)=O` it was 4.02% (inactive); in that of `CCn1c(=O)n(CC)c2cc(N3CCCC3)c(NC(=O)c3cc(Cl)ccc3OC)cc21`, 12.7% (inactive); in that of `CN1CCN(/N=C/c2ccc(-c3ccccc3)cc2)CC1`, 10.8% (inactive). With `CN1CCN(/N=C/c2cccc(Cl)c2Cl)CC1`, the inhibition is 3.86% (inactive). Turning to `Cc1ccc(C)c(OCCSc2nnc(C)c(=O)[nH]2)c1`, the inhibition was -14.8% (inactive). In the case of `Cc1ccc(S(=O)(=O)N2CCCC(C(=O)N3CCC4(CC3)OCCO4)C2)cc1` (stereo unspecified) it was 2.04% (inactive); in that of `COc1ccc(S(=O)(=O)N(CCC(=O)O)Cc2ccccc2)cc1`, -3.39% (inactive); in that of `O=C(N/N=C/c1cc(Br)c(O)c(Br)c1)c1cccnc1`, -2.33% (inactive).

Take `COc1cc(/C=N/NC(=O)c2cccnc2)cc(Br)c1O`: the inhibition is 3.86% (inactive). Regarding `O=C(N/N=C/c1cc(Br)c(Br)o1)c1cccnc1`, the inhibition was 4.32% (inactive). For the compound `O=C(N/N=C/c1cc2c(cc1Br)OCO2)c1cccnc1`, the inhibition was 3.42% (inactive). With `Cc1ccc(N(CC(=O)NCc2ccccn2)S(=O)(=O)c2ccccc2)cc1Cl`, the inhibition was -3.75% (inactive).

Take `Cc1ccc(NC(=O)CCN2C(=O)CSC2=O)cc1`: the inhibition was -13.2% (inactive). As to `CCCCN1C(=O)/C(=C2/Sc3ccc(OC)cc3N2CC)SC1=S`, the inhibition is -6.84% (inactive).

`COc1cc2c3c(c1)-c1c(sn(-c4cc(OC)ccc4OC)c1=S)C(C)(C)N3C(=O)C2=O`: the inhibition was 7.42% (inactive). Regarding `COc1ccc2c(c1)-c1c(sn(-c3ccccc3)c1=S)C(C)(C)N2`, the inhibition was 0.13% (inactive). For `COc1ccc(N2CCN(C(=O)c3ccc(Cl)c(S(=O)(=O)N4CCOCC4)c3)CC2)cc1`, the inhibition is -0.24% (inactive). In the case of `CN(C)c1c(-c2ccccc2)cc(-c2ccccc2)[nH]c1=O`, the inhibition was -13.7% (inactive).

Consider `O=C1/C(=C/c2ccc([N+](=O)[O-])cc2)C=C(c2ccccc2)N1c1ccccc1`, for which the inhibition is 16.3% (inactive). As for `O=C(O)c1cccc(N2C(=O)/C(=C/c3ccc([N+](=O)[O-])cc3)C=C2c2ccccc2)c1`, the inhibition was 15.9% (inactive). Take `CSCCC(NC(=O)c1ccccc1)C(=O)N1CCN(C(=O)c2ccccc2)CC1` (stereo unspecified): the inhibition is -5.85% (inactive). For the compound `C[C@H](CO)N1C[C@H](C)[C@@H](CN(C)S(=O)(=O)c2ccc(F)cc2)Oc2c(NS(=O)(=O)c3ccccc3)cccc2C1=O`, the inhibition is -4.12% (inactive). For `Cc1oc(-c2cccc(Cl)c2)nc1CN1CCC(C(=O)NCc2cccnc2)CC1`, the inhibition was 9.09% (inactive). As to `CCOc1ccc(NC(=O)CN2CCN(CC(=O)Nc3ccccc3OC)CC2)cc1`, the inhibition was -5.69% (inactive). In the case of `COc1ccccc1NC(=O)CN1CCN(CC(=O)Nc2ccc(F)cc2)CC1`, the inhibition was 1.85% (inactive). Consider `CCOC(=O)c1c(NC(=O)CN2CCN(C(=O)c3ccco3)CC2)sc(C)c1C`, for which the inhibition is -5.18% (inactive). Turning to `CC[n+]1c(/C=C(\C)SC)sc2ccccc21`, the inhibition is 3.81% (inactive).

Consider `CC[n+]1c(/C=C(\C)OC)sc2ccccc21`, for which the inhibition is -2.73% (inactive). `CC[n+]1c(/C=C/Nc2ccccc2)sc2ccccc21`: the inhibition was 11.6% (inactive). In the case of `CC/C(=C/c1sc2ccccc2[n+]1CC)SC` it was -0.17% (inactive); in that of `CC[n+]1c(/C=C(/C)SC)sc2ccccc21`, -2.81% (inactive); in that of `CCN1/C(=C\C=C(C(C)=O)C(C)=O)Sc2ccccc21`, 3.69% (inactive). `Cc1nn(C(C)C(=O)NNC(=S)Nc2ccc(F)cc2)c(C)c1[N+](=O)[O-]` (stereo unspecified): the inhibition is 6.47% (inactive). In the case of `Cc1c(O)ccc(C(=O)CN2CCN(c3ccccc3F)CC2)c1O`, the inhibition is -1.8% (inactive).

Take `CC(C)(C)c1ccc(C(=O)NCCCNC(=O)c2cccnc2)cc1`: the inhibition is -2.72% (inactive).

`Cc1sc2nc(-c3ccccn3)[nH]c(=O)c2c1-c1ccccc1`: the inhibition was -4.3% (inactive).

For the compound `CCN(CC)C(=O)c1sc2nc(-c3ccccn3)[nH]c(=O)c2c1C`, the inhibition was -6.6% (inactive). In the case of `Cc1cc(C)c(S(=O)(=O)N2CCCC(C(=O)N3CCOCC3)C2)c(C)c1` (stereo unspecified) it was -9.55% (inactive).

A word on the inhibition: it is the change of the read-out against control, counted positive when it falls.
